Among all 320,000 compounds or so, about 2,100 (0.66%) were called active. Not shown: some 53% with an inconclusive outcome. Calls follow the shape of the dose curve; as a rule, active = well fitted inhibition curve with a large enough effect in the signal ratio, with a control signal flat (not every such curve was filed as active); inconclusive = small, poorly fitted or top-dose-only effect, or effect the other way, or a change in a side signal; inactive = flat fitted curve, though single readings scatter; the % refers to the signal ratio. The list comes from a sample in which actives are over-represented; it also holds similar structures and randomly drawn compounds.
assay: qHTS Assay for Lipid Storage Modulators in Drosophila S3 Cells; details: BODIPY lipid droplet fluorescence, 18-24 h, cells fed with added oleic acid; cell number change: measured here: cell count max response; series mostly up to 46.1 µM;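 as to cell number change: cells counted by Cell Tracker Red CMTPX staining in the red channel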; as to lipid storage change, negative = inhibition: % is scaled to controls: 0 for no effect and ±100 for the full control effect
Procedure, shortened: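 Drosophila S3 cells got compounds at several concentrations plus oleic acid (400 uM solution). Laser-scanning cytometry with 488 nm excitation read lipid droplets at 500-530 nm and cells at 575-640 nm. Percent activity was relative to 20 uM Triacsin C.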
Potency is read from the fitted curve at half-maximal effect.

| Structure (SMILES) | Potency | cell number change [%] | lipid storage change, negative = inhibition |
| --- | --- | --- | --- |
| Cc1ncc(CO)c(/C=N/NC(=O)c2ccc(O)cc2)c1O | inactive | 19.8 | – |
| COc1ccc(S(=O)(=O)N2CCC(C(=O)N[C@@H](C)C(=O)NCc3ccc(F)cc3)CC2)cc1 | inactive | 13.5 | – |
| CCCCC(=O)N1CCCC(C(=O)OCC)C1 (stereo not given) | inactive | 23.1 | – |
| CC1=C(C(N)=O)C(c2cccs2)n2ncnc2N1 (stereo not given) | inactive | -0.857 | – |
| O=C(N/N=C/c1ccccc1Cl)c1cccc(F)c1 | inactive | 0.333 | – |
| COc1ccc(-c2nc(CS(=O)(=O)CC(=O)NCc3cccc(OC)c3OC)c(C)o2)cc1 | inactive | 10.4 | – |
| COc1cc(OC)cc(C(=O)NCC(=O)OCC(=O)NC(C)(C)C)c1 | inactive | 16.7 | – |
| CN(C(=O)c1ccc(F)c(S(=O)(=O)N2CCOCC2)c1)C1CCCCC1 | inactive | 0.139 | – |
| CCOC(=O)CNC(=O)CSc1nnc(-c2ccco2)n1Cc1ccco1 | inactive | -21.7 | – |
| O=C(NCCN1C(=O)S/C(=C\c2cccc(Cl)c2Cl)C1=O)C1=COCCO1 | 11.6 µM (active) | -26.2 | – |
| CC(=O)NC12CC3CC(C1)CC(C(=O)Nc1nc4ccc(F)cc4s1)(C3)C2 | inactive | -27.9 | – |
| COc1cc(C(=O)O)cc(OC)c1OCc1cc(C(=O)O)oc1C | inactive | -10.9 | – |
| CC(=O)c1c(C)[nH]c(C(=O)OCCCCN2C(=O)c3ccccc3C2=O)c1C | 0.58 µM (active) | -18.3 | – |
| C/C(=N\NC(=O)c1ccc(-c2ccccc2)cc1)C1C(=O)c2ccccc2C1=O | inactive | 2.31 | – |
| O=C(Cn1nc2ccccc2n1)N/N=C/c1ccc(F)cc1 | inactive | -8.94 | – |
| O=C(c1ccc(-n2cncn2)c([N+](=O)[O-])c1)N1CCN(c2cccc(Cl)c2)CC1 | inactive | 25.4 | – |
| CCCC(O)(CCC)C(=O)NN(C(=O)CCl)c1cccc(C)c1 | 20.6 µM (active) | -4.84 | – |
| COc1ccc(Cl)cc1S(=O)(=O)N1CCC(C(=O)NCC2CCCO2)CC1 (stereo not given) | inactive | 6.08 | – |
| Cc1cc(C)n2c(SCC#N)nnc2n1 | inactive | – | – |
| Cc1ccc(S(=O)(=O)C2(C(=O)N3CCN(c4cc(C)ccc4C)CC3)CC2)cc1 | inactive | – | – |
| O=C1NC2(CCCCCC2)C(=O)N1Cc1ccc(Br)cc1 | inactive | -22.7 | – |
| O=C(CCN1c2ccccc2Sc2ccccc21)Oc1ccccc1 | inactive | -0.775 | – |
| CCN(C(=O)CSc1nnc(Cc2ccccc2F)n1N)C1CCS(=O)(=O)C1 (stereo not given) | 8.2 µM (active) | -2.07 | – |
| Cc1ccc(OCc2nnc(NC(=O)OCC(C)C)s2)cc1 | 18.4 µM (active) | 0.0966 | – |

| Structure (SMILES) | Potency | cell number change [%] | lipid storage change, negative = inhibition |
| --- | --- | --- | --- |
| CCOc1ccc2ccccc2c1C(=O)Nc1cc(=O)n(C)c(=O)n1C | inactive | -14 | – |
| COc1cccc2oc3cc(C#Cc4ccccn4)ccc3c(=O)c12 | 18.4 µM (active) | -23 | – |
| OCCNc1nc(NCc2ccccc2)c2ccccc2n1 | inactive | -3.37 | – |
| COc1cnc(-c2ccccc2)nc1Oc1cccc(C)c1C | inactive | 7.32 | – |
| CCC(=O)Nc1ccc(NC(=O)c2ccccc2Cl)nc1 | inactive | 7.43 | – |
| CCN1C(=O)[C@H]2[C@@H](c3ccc(C)cc3)N3C(=O)N(c4ccccc4)C(=O)[C@@]3(CC)[C@H]2C1=O | inactive | 16.2 | – |
| C(C#CCCCCCCCCC[n+]1ccccc1)#CCCCCCCCCC[n+]1ccccc1 | 13 µM (active) | 2.42 | – |
| O=C(CSc1nnc(-c2ccco2)n1-c1ccccc1)N1CCOCC1 | inactive | – | – |
| COc1ccc(NC(=O)CCNS(=O)(=O)c2cc(Br)cnc2N)c(OC)c1 | inactive | – | – |
| O=C(OCc1nnc(-c2ccccc2)o1)c1cc(S(=O)(=O)N2CCOCC2)ccc1F | inactive | -16.6 | – |
| CCOC(=O)C1=C(C)OC(N)=C(C#N)C1c1ccccc1 (stereo not given) | – | 2.6 | 8.87% [at 9.22 µM] (inactive) |
| Cc1cccc(CN2CCC(C(=O)Nc3cccc(-c4cccc(F)c4)c3)CC2)n1 | inactive | – | – |
| COc1ccc(NC(=O)CN2C(=O)NC3(CCCC3)C2=O)c(OC)c1 | inactive | -7.62 | – |
| O=C1C(=O)N(CCCN2CCOCC2)C(c2ccc(F)cc2)/C1=C(\O)c1ccc2c(c1)OCCO2 (stereo not given) | inactive | -2.36 | – |
| C/C(=N\NC(=O)c1nnn(-c2nonc2N)c1CSc1ccccc1)c1ccco1 | inactive | – | – |
| COc1cccc(C(=O)Nc2nc3ccccc3[nH]2)c1 | inactive | 17.8 | – |
| O=C(COC(=O)Cn1cnc2ccccc21)Nc1cccc(S(=O)(=O)N2CCOCC2)c1 | inactive | -0.979 | – |
| Cc1cc(C)cc(SCc2noc(C(=O)NCc3ccccc3)c2C(=O)NCc2ccccc2)c1 | inactive | -2.6 | – |
| COCCn1c(Cc2ccccc2)nnc1SCC(=O)Nc1cc(C)on1 | inactive | – | – |
| Cc1ccc(CSCC(=O)N(C)CC(=O)Nc2ccc(Cl)c(Cl)c2)cc1 | inactive | 1.04 | – |
| CN(Cc1c(C(=O)N/N=C/c2ccccc2)nnn1-c1nonc1N)c1ccccc1 | 4.61 µM (active) | -11.2 | – |
| O=C(Cn1cnc2c(cnn2-c2ccccc2)c1=O)Nc1cc(S(=O)(=O)N2CCOCC2)ccc1Cl | 25.9 µM (active) | -7.78 | – |
| CN(CC(=O)Nc1cccc(F)c1)C(=O)c1cccc2ccccc12 | 5.8 µM (active) | -19.1 | – |
| Cc1ccc2[nH]c(=O)c(CN(CC3CCCO3)C(=S)Nc3ccccc3)cc2c1 (stereo not given) | inactive | -9.29 | – |

| Structure (SMILES) | Potency | cell number change [%] | lipid storage change, negative = inhibition |
| --- | --- | --- | --- |
| CC(C)(C)c1nc(CN2CCCCC2)cc(CN2CCCCC2)c1O | 20.6 µM (active) | -1.12 | – |
| CCc1ccc(-c2cc(C)no2)cc1S(=O)(=O)N1CCOc2ccccc21 | 16.4 µM (active) | -0.472 | – |
| Cc1cc(C)cc(-c2nnc(SCC(=O)NC3CC3)o2)c1 | inactive | 9.78 | – |
| Cc1ccc(S(=O)(=O)N2CCN(C(=O)CNC(=O)c3sc4ccccc4c3Cl)CC2)cc1 | inactive | – | – |
| O=C1c2ccccc2NC(c2cccc([N+](=O)[O-])c2)N1O (stereo not given) | inactive | 5.94 | – |
| COc1ccc(Br)cc1/C=N/n1c(C)nc2ccccc2c1=O | 3.66 µM (active) | -4.17 | – |
| Cc1ccc(Cn2c(CN3CCOCC3)nc3c2c(=O)n(C)c(=O)n3C)cc1 | inactive | 6.6 | – |
| Nc1[nH][nH]c(=O)c1N=Nc1cccc(Cl)c1 | inactive | 1.25 | – |
| O=C(NCn1cnccc1=O)c1ccccc1 | 20.6 µM (active) | 1.39 | – |
| CC(=O)c1c(C(C)=O)c(C)n(-c2ccc(C)c(NC(=O)c3ccccc3Cl)c2)c1C | inactive | -18.6 | – |
| N/C(=N\OC(=O)c1cc([N+](=O)[O-])ccc1Cl)c1cccnc1 | inactive | -8.86 | – |
| CCOc1ccc(NC(=O)C2CCCN(S(=O)(=O)c3ccc4[nH]c(=O)ccc4c3)C2)cc1 (stereo not given) | 20.6 µM (active) | 23.6 | – |
| O=C(COC(=O)c1ccc([N+](=O)[O-])o1)Nc1nc2ccccc2s1 | inactive | -3.3 | – |
| Cc1ccc(C2=NOC(=O)/C2=C\C=C\c2ccccc2)cc1 | 4.61 µM (active) | -25.2 | – |
| Cc1ncoc1C(=O)N1CCCC(C(=O)c2cccc3ccccc23)C1 (stereo not given) | inactive | 6.72 | – |
| CC(Oc1ccc(-c2ccccc2)cc1)C(=O)N1CCOCC1 (stereo not given) | 2.91 µM (active) | 17.9 | – |
| CC(C)(C)C(=O)Nc1ccc(C(=O)N/N=C/c2ccccc2OC(=O)c2ccc(Cl)cc2)cc1 | inactive | -1.11 | – |
| Cc1cc(C)c(C#N)c(OCC(=O)Nc2ccccc2)n1 | inactive | 11.6 | – |
| COc1ccc(-c2nc3c(n2O)CCC/C3=N\O)cc1 | 4.61 µM (active) | 4.07 | – |
| CCCc1cc(=O)oc2cc(OCC(=O)NCCc3ccc(S(N)(=O)=O)cc3)ccc12 | inactive | -10.3 | – |
| Cc1ccc(S(=O)(=O)N(CC(=O)O)Cc2ccco2)cc1 | inactive | 0.734 | – |
| CC(=C/c1ccco1)/C=N/NC(=O)c1nnn(-c2nonc2N)c1CN(C)C | inactive | – | – |
| CN1/C(=C\C(=O)C(F)F)C(C)(C)c2ccccc21 | inactive | – | – |
| COc1ccc(NC(=O)CSc2nc3ccccc3nc2N2CCCC2)cc1 | inactive | -11.5 | – |

| Structure (SMILES) | Potency | cell number change [%] | lipid storage change, negative = inhibition |
| --- | --- | --- | --- |
| C/C(CC(=O)Nc1ccc2c(c1)OCCO2)=N\NC(=O)c1ccccc1F | inactive | 8.06 | – |
| CC(C)c1onc(C(=O)N2CCCCCC2)c1[N+](=O)[O-] | inactive | -15.8 | – |
| COC(CNC(=O)c1ccc(N2CCc3ccccc32)c([N+](=O)[O-])c1)OC | 20.6 µM (active) | -26.9 | – |
| CN(C(=O)c1ccccc1Cl)c1ccccc1 | inactive | – | – |
| Cc1ccc(S(=O)(=O)CCC(=O)OCc2ccc(Cl)cc2)cc1 | inactive | -1.83 | – |
| O=C(Cc1ccc(Br)cc1)Nc1cccc(S(=O)(=O)N2CCOCC2)c1 | inactive | -12.5 | – |
| NC(=O)c1nsc(C(=O)N(CC(=O)NC2CCCCC2)Cc2ccc(F)cc2)c1N | inactive | – | – |
| O=C(N[C@@H](Cc1ccccc1)C(=O)OCc1ccccc1)c1nc[nH]c1C(=O)NC(c1ccccc1)c1ccccc1 | inactive | 11.4 | – |
| CC(C)CCN1CC(C(=O)NC(C)C)CC1=O (stereo not given) | inactive | -5.32 | – |
| CNNC(=O)C(C)NC(=O)c1ccc(Br)cc1 (stereo not given) | inactive | 10.8 | – |
| Cc1ccc(S(=O)(=O)N2CCN(C(=O)CN3CCc4ccccc4C3)CC2)cc1 | inactive | 21.3 | – |
| COC(=O)c1ccc(NC(=O)CSc2nc(=O)n3cccc(C)c3n2)cc1 | inactive | -5.09 | – |
| COc1ccc(C(=O)NC2CCCc3c2cnn3-c2cc(F)cc(F)c2)c(OC)c1OC (stereo not given) | inactive | – | – |
| Cn1cnnc1Sc1nc2c(c(=O)n(C)c(=O)n2C)n1Cc1ccccc1Cl | inactive | 16.5 | – |
| Cn1c2c(c3ccccc31)CC/C2=N\O | inactive | 17 | – |
| COc1cccc(NC(=S)NCc2cccnc2)c1 | inactive | – | – |
| O=C1CN(S(=O)(=O)c2ccccc2)CCN1S(=O)(=O)c1ccccc1 | inactive | -1.6 | – |
| COc1ccc(CC(=O)Nc2cccc(S(=O)(=O)N3CCCCC3)c2)cc1 | inactive | -18.3 | – |
| COc1ccc(C2CC(=O)C3=C(C2)Nc2ccccc2N(C(=O)CCC(=O)O)C3c2ccc(F)cc2)cc1OC (stereo not given) | inactive | -2.28 | – |
| CC[C@@H]1CC=C[C@H]2[C@H]1C(=O)N(Cc1ccccc1)[C@H]2c1ccc2ccccc2c1 | inactive | – | – |
| O=C(CN1CCN(c2ccccc2F)CC1)Nc1ccc2c(c1)CCC2 | inactive | -8.56 | – |
| S=c1[nH]nc(-c2cccnc2)n1/N=C/c1ccco1 | inactive | 1.79 | – |
| CC(=O)NCCc1nc2ccccc2n1Cc1ccccc1 | inactive | 18.1 | – |

Source: PubChem BioAssay AID2685 (National Center for Advancing Translational Sciences (NCATS), 2010)
